Screening results (PubChem)
This excerpt belongs to a sample that is enriched for hits.
NTMT1 inhibitor: inhibitors of human N-terminal methyltransferase NTMT1; Q9BV86; NTMT1 MTase-Glo SAH luminescence, purified enzyme; Potency, µM (titrated, usually from 114 µM), for inactives: at the highest dose activity change, negative = inhibition, most hits filed as inhibitors; 59,000 tested, 2.5% active; AID 1645870;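 also: plate controls were DMSO vehicle for no effect and no enzyme for full effect; nearly all actives have a fitted effect of over 65% in size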
Target sequence (Q9BV86 whole entry, looked up): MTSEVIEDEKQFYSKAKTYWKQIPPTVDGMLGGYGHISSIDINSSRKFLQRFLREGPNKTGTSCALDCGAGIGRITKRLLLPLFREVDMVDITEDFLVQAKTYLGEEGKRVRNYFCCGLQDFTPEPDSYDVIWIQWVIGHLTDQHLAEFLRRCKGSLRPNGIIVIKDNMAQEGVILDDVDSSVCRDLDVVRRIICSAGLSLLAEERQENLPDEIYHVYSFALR
HTT-AS act: activators of huntingtin-antisense promoter activity. Potency, µM (top dose mostly 57.5 µM), inactives show top-dose activity change, positive = activation, most hits filed as activators. 48,000 tested, 0.24% active. HEK293 HTT-AS promoter firefly luciferase reporter, 24 h; response scale: percent change from vehicle, -100% = no light; also: nearly all actives have a fitted effect of over 55% in size
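Quantitative HTS used concentration series of up to 57.5 uM final on HEK293 luciferase reporter cells, 24 h at 37 degrees C. Readout was Dual-Glo firefly luminescence.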
HTT promoter inh: inhibits huntingtin promoter activity; HEK293 HTT promoter firefly luciferase reporter, 24 h; Potency, µM (titrated, usually from 57.5 µM), for the others: top-dose activity change, negative = inhibition, hits mostly inhibitors; 48,000 tested, 0.93% active; AID 1508623; also: nearly all actives have a fitted effect of over 50% in size
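HEK293 luciferase promoter-reporter cells (2,500/well) plated 24 h, then compounds added at up to 57.5 uM final for 24 h at 37 °C. Firefly luminescence by Dual-Glo, normalized to vehicle (0%) and zero RLU (-100%).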
Numbers without * were called inactive; ? = inconclusive; nt = no result given; ! = not confirmed by another sample; [ ] = remark or other dose. Calls follow the shape of the dose curve; as a rule, active = well fitted curve in the direction sought with a large enough effect; inconclusive = small, poorly fitted or top-dose-only effect, or another doubt; inactive = no such curve, though single readings can be large; an effect the other way counts as inactive or inconclusive. Potency is read from the fitted curve at half-maximal effect.

SMILES | NTMT1 inhibitor | HTT-AS act | HTT promoter inh
COc1ccc(C2Nc3ccccc3C(=O)N2Cc2ccccc2)cc1COc1c(C)cccc1C (stereo not given) | 10% | nt | nt
Cc1ccc(-c2cc(C(=O)Nc3ccc(-c4noc(=O)[nH]4)cc3)c3ccccc3n2)cc1C | 45µM* | nt | nt
CC1CCCN(CCCNC(=O)c2cc(Sc3ccc(F)cc3)nc3ccccc23)C1 (stereo not given) | 2% | -24% | ?
CCn1c2c(c(=O)n3ncc(C(=O)Nc4cc(Cl)ccc4OC)c13)CN(Cc1ccc(OC)cc1)CC2 | -19% | -19% | -3%
COc1ccc(N2C(=O)N(c3c(C)cccc3Cl)Cc3cnc(Nc4ccc(C5CCN(C)CC5)cc4OC)nc32)nc1 | -2% | nt | nt
COc1ccc(C(=O)NCCc2csc(-c3ccc(Cl)cc3)n2)cc1 | -2% | -19% | ?
Cc1cc(-c2cc(O)ccc2Cl)cc2nnc(Nc3ccc(OCCN4CCCC4)cc3)nc12 | 20µM* | nt | nt
COc1ccc(-c2coc3cc(O)cc(O)c3c2=O)cc1 | -34%[57.5 µM] | ? | 17%
Cc1csc(CNc2ncnc3ccc(-c4ccccc4Cl)cc23)c1 | 1%[57.5 µM] | nt | nt
O=C(Nc1ccc(N2CCC(N3CCCCC3)CC2)c(C(=O)O)c1)c1ccc(Br)cc1 | ? | 0% | -11%
O=C(NC1CCCc2c1cnn2-c1ccc(F)cc1F)c1ccccc1 (stereo not given) | 79µM*! | nt | nt
Cc1cc(N2CCN(c3cccc(C)c3C)CC2)n2cnnc2n1 | 89µM* | -17% | -7%
C[n+]1cc(NC(=O)c2cccc(C(=O)Nc3cc4ccccc4[n+](C)c3)n2)cc2ccccc21 | 50µM* | nt | nt
CNCCC(c1cccs1)c1ccc(O)c2ccccc12 (stereo not given) | 1%[57.5 µM] | nt | nt
CCN(CC)CCNC(C(=O)OCCC(C)C)c1ccccc1 (stereo not given) | ? | -7% | 2%
COc1cccc2cc(-c3nnc(Nc4c(F)cccc4F)s3)c(=O)oc12 | -2% | 1µM* | 79%
CC(C)c1ccc(NC(=O)c2ccc3c(c2)CCCN3S(C)(=O)=O)cc1 | 8% | -31% | 10µM*
Cc1cccc(CNc2ccnc(-c3ccc4ccccc4c3)n2)c1 | 11% | nt | nt
O=C1c2ccccc2-[n+]2ccc3c([nH]c4ccccc43)c21 | 45µM* | -93% | ?
Cc1ccc(-c2nc(NC(=O)CSc3cc(C)c4ccccc4n3)ns2)cc1 | 40µM* | -3% | 1%
Cc1nc2cc(-c3ccccc3)nn2c(C)c1CCC(=O)N1CCN(c2ccc(F)cc2)CC1 | 26% | -75% | 2µM*
CC(=O)N(C(C)=O)n1c(C)nc2sc3c(c2c1=O)CCNC3 | 0% | nt | nt
COC(=O)c1cc2sccc2n1CC(=O)Nc1cc(Cl)ccc1OC | 19% | -85% | 28µM*
Cc1ccc(NC(=O)CSc2ncc(S(=O)(=O)c3ccc(C(C)C)cc3)c(=O)[nH]2)cc1C | -27% | -15% | -5%
CC[N+](CC)(CC)CCOc1ccc(/C=C/c2ccccc2)cc1 | 28µM* | -34% | ?
SMILES | NTMT1 inhibitor | HTT-AS act | HTT promoter inh
CC(C)=CCC[C@](C)(O)[C@H]1CC[C@]2(C)[C@@H]1[C@H](O)CC1[C@@]3(C)CC[C@H](O)C(C)(C)C3[C@@H](O[C@@H]3O[C@H](CO)[C@@H](O)[C@H](O)[C@H]3O[C@@H]3OC[C@@H](O)[C@H](O)[C@H]3O)C[C@]12C (stereo not given in full) | 12%[12.6 µM] | nt | nt
COC(=O)c1c(NC(=O)CCCOc2cccc(C)c2)sc2c1CCC2 | -10% | 2% | -15%
O=C(NC[C@H](O)CN1CCc2ccccc2C1)c1ccnc(NC2CCC2)c1 | 10% | nt | nt
Cc1cc(C(=O)N2Cc3cnn(C)c3Nc3ccccc32)ccc1CNC(=O)N1CCC[C@H]1C(=S)N1CCCN(C)CC1 | 25%[57.5 µM] | nt | nt
Cc1ccc2nc3sc(C(=O)NCCCN(C)C)cc3cc2c1 | -7%[57.5 µM] | nt | nt
C=CC(C)(O)C(O)CC1C(C)(O)C(O)C(O)C2C(C)(C)CCCC21C (stereo not given) | 1%[29.8 µM] | nt | nt
Cc1nnc(-c2cnn(C)c2N)o1 | 5% | nt | nt
Cc1cc(-c2nc(-c3ccc(OC(F)(F)F)cc3)no2)nn1Cc1ccnc(N2CCN(C3CC3)CC2)c1 | 2%[57.5 µM] | nt | nt
Cc1ccc(-c2ccc(=O)n(CC(=O)NCCc3ccncc3)n2)cc1 | 12% | nt | nt
Cn1cnc(-c2nccc3c(=O)[nH]c(OCCCC(F)(F)F)nc23)c1 | 53%[57.5 µM] | nt | nt
CCS(=O)(=O)c1ccc(C(=O)N2CCN(c3nc4c(OC)ccc(C)c4s3)CC2)cc1 | -3% | -37% | ?
